From PubChem BioAssay (NCATS)
Several values for one entry are separate records, joined by “and”; a condition that tells them apart may be missing. Equal entries are not always repeated. Inconclusive results are not listed. A call without a number means that no potency is given here. Activity calls are given as the source filed them. Unless noted, the call rests on the fitted dose curve; in most records, active means well fitted curve in the direction sought with a large enough effect; inconclusive means small, poorly fitted or top-dose-only effect, or another doubt; inactive means no such curve, though single readings can be large; an effect the other way counts as inactive or inconclusive.

Experiments:
[1] = target: Phospholipid hydroperoxide glutathione peroxidase GPX4 (Homo sapiens) (UniProt P36969); assay: Primary qHTS Assay for Inhibitors of Recombinant Selenoprotein Glutathione Peroxidase 4 (GPX4) (AID 1845192); further: nearly all actives have a fitted effect of over 65% in size; further: potency means the concentration at half of the fitted maximal effect
Method in brief: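 Steps: GPX4 plus compound, 30 min RT; add GR/GSH/NADPH master mix; start with cumene hydroperoxide; read 340/450 nm fluorescence at 0 and 15 min. Finals were 200 nM GPX4, 1 mM GSH, 0.5 mM CHP, 0.5 mM NADPH, 100 nM GR.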

[2] = Cell Viability - BJ (AID 421; calls by dose curve;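 further: potency means the concentration at half of the fitted maximal effect; cells exposed to compound for 40 hours at 37 °C before readout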); settings: BJ fibroblast viability, qHTS
Method in brief: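 Quantitative HTS: ATP depletion in BJ cells after 40 hr compound exposure in complete culture medium, detected with CellTiter-Glo; AC50 from standard Hill fits.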

[3] = Cell Viability - MRC5 (AID 434; calls by dose curve;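 further: potency means the concentration at half of the fitted maximal effect; cells exposed to compound for 40 hours at 37 °C; potency reflects cytotoxicity seen as loss of intracellular ATP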); settings: MRC5 lung fibroblast viability, qHTS
Method in brief: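 ATP luminescence read-out (CellTiter-Glo, 20 min RT) after 40 hr, 37 °C compound exposure of 1500 MRC5 cells/well. Data normalized to DMSO (basal) and 100 uM tamoxifen (100% inhibition); AC50 from standard Hill equation.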

[4] = Cell Viability - SK-N-SH (AID 435; calls by dose curve;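 further: potency means the concentration at half of the fitted maximal effect; compound exposure lasted 40 h at 37 °C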); settings: SK-N-SH neuroblastoma cell viability qHTS
Method in brief: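 Cells seeded at 1500 per well and incubated 5 hr at 37 °C. Compound added, then 40 hr at 37 °C. CellTiter-Glo added, 20 min at room temperature, luminescence read.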

[5] = target: Mitogen-activated protein kinase 10 (Mus musculus) (UniProt Q61831); assay: JNK3 AlphaScreen Assay (AID 530; active means well fitted curve in either direction with a large enough effect, not every such curve was filed as active;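 further: kinase came from lysate of stimulated human HepG2 cells; signal reports phosphorylation of biotinylated GST-cJun 1-79 at Ser73 with 10 µM ATP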)
Method in brief: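 HepG2 lysate (IL-1b/TNFa pre-activated) + biotin-GST-cJun 1-79 + anti-pSer73 cJun; cpd titration, 15 min RT; ATP 10 uM start; Tris pH 7.6, MgCl2, DTT, vanadate; beads in EDTA buffer; AlphaScreen.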

[6] = Cell Viability - Mesenchymal (AID 546); settings: mesenchymal cells viability, qHTS; activity change, negative = cytotoxicity: at 91.7 µM (top of the series);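 further: cells exposed to compound for 40 hours before reading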
Method in brief: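 Human renal mesenchymal cells (glomerulus-derived), 1000 cells/well, 5 hr 37 °C pre-incubation; compound 40 hr, 37 °C; CellTiter-Glo, 20 min RT; luminescence; AC50 via Hill equation.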

[7] = target: Cytochrome P450 3A4 (Homo sapiens) (UniProt P08684); assay: qHTS Assay for Inhibitors and Substrates of Cytochrome P450 3A4 (AID 884); further: nearly all actives have a fitted effect of over 50% in size; further: potency means the concentration at half of the fitted maximal effect
Method in brief: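 Luminescent readout of luciferin produced by CYP3A4 (20 nM) dealkylation of Luciferin-PPXE, 25 uM (its KM). NADPH-driven reaction ran 60 min at RT after 10 min compound preincubation; data scaled to 57 uM ketoconazole as 100% inhibition.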

[8] = qHTS Assay for Identification of Small Molecule Inducers of Hypoxia Response (AID 2120; active means well fitted curve in the direction sought with a large enough effect in the signal ratio, with a control signal flat, not every such curve was filed as active; the % refers to the signal ratio)
Method in brief: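 Read-out: CCF4 FRET emission ratio 460nm/530nm (excitation 405nm), converted to %Activity, with AC50 fitted across a compound titration. ME-180 cells carried an HRE-driven beta-lactamase reporter; compound exposure 17 h, 37 degrees C.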

[9] = target: Peroxisome proliferator-activated receptor gamma (Homo sapiens) (UniProt P37231); assay: qHTS assay for small molecule agonists of peroxisome proliferator-activated receptor gamma signaling (AID 588536; active means well fitted curve in the direction sought with a large enough effect in the signal ratio, with a control signal flat, not every such curve was filed as active; the % refers to the signal ratio)
Method in brief: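 Using GeneBLAzer HEK293 cells, response was quantified by CCF4 fluorescence and normalized between basal DMSO (0%) and rosiglitazone 2 uM (100%); curves yielded half-maximal stimulation concentration and efficacy.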

[10] = target: Thyroid hormone receptor beta (Homo sapiens) (UniProt P10828); assay: qHTS assay for small molecule agonists of thyroid hormone receptor beta signaling (AID 588545; calls by dose curve)
Method in brief: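 HEK 293 TR-UAS-bla; agonist mode; 18 hrs, 37 C; CCF4, ex 405/em 460 and 530 nm; norm. T3 10 nM = 100%, DMSO = 0%; Hill fit → EC50, efficacy.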

[11] = qHTS assay for small molecule antagonists of retinoid X receptor alpha signaling (AID 588546); settings: HEK293T RXRa-UAS-bla, beta-lactamase ratio, antagonist mode; measured here: W530 green channel, cytotoxicity proxy;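 further: cells stimulated with 9-cis-retinoic acid as agonist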
Method in brief: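 Beta-lactamase reporter inhibition, read as CCF4 fluorescence ratio (ex 405, em 460/530 nm) after 2 h at RT. HEK293T UAS-bla cells, 2500/well, were stimulated with 9-cis-RA at 500 or 100 nM final alongside test compound for 18 h at 37 C.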

[12] = qHTS assay for environmental chemicals that activate the Aryl hydrocarbon Receptor (AhR) signaling pathway (AID 651777); settings: 1A2-DRE human hepatoma cells, luciferase, 24 h; activation: stronger effect = higher value; further: nearly all actives have a fitted effect of over 15% in size; further: potency means the concentration at half of the fitted maximal effect
Method in brief: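 Luminescence read-out: One-Glo added for 30 min at RT after 24 hr compound treatment (37 C, 5% CO2) of human hepatoma cells expressing a DRE/CYP1A2 promoter–luciferase reporter; increased signal indicates AhR activation.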

[13] = target: Peroxisome proliferator-activated receptor alpha (Homo sapiens) (UniProt Q07869); assay: qHTS assay for small molecule agonists of the peroxisome proliferator-activated receptor alpha (PPARalpha) signaling pathway (AID 651778); settings: PathHunter PPARalpha complementation, chemiluminescence, 6 h; max response: stronger effect = higher value
Method in brief: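 Enzyme-fragment complementation assay in which ligand-bound PPARalpha translocates and forms an active enzyme that generates chemiluminescence. Cells were plated overnight, exposed to compound for 6 hr at 37 C, and then given detection reagent for 60 min at room temperature.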

[14] = qHTS assay for small molecule agonists of the antioxidant response element (ARE) signaling pathway measured by Nrf2-dependant transcriptional activity (AID 720636; active means well fitted curve in the direction sought with a large enough effect in the repeat runs; an effect the other way counts as inactive or inconclusive; further: potency means the concentration at half of the fitted maximal effect;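 on activation: HepG2 cells with an ARE-driven luciferase reporter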)
Method in brief: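 HepG2 ARE-luc reporter line, 1% dialyzed FBS; 6 hr attachment at 37 C, compound pinned in, 16 hr at 37 C/5% CO2; ONE-Glo, 30 min RT, luminescence read.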

[15] = qHTS assay for cell viability of HEK293 cells (AID 743288); settings: ATP luminescence (CellTiter-Glo), 18 h; max response: stronger effect = lower value; further: nearly all actives have a fitted effect of over 50% in size; further: potency means the concentration at half of the fitted maximal effect
Method in brief: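 Quantitative high-throughput screen: compounds were pinned onto parental HEK293 cells (2,000 per well) after a minimum 5 h settling at 37 C, incubated 18 h at 37 C, and intracellular ATP measured by luciferase luminescence.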

[16] = qHTS assay for cell viability of the p53RE-bla HCT-116 cell line (AID 743292); further: nearly all actives have a fitted effect of over 55% in size
Method in brief: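 Luminescent ATP quantitation (CellTiter-Glo) served as the viability read-out; reagent was added after 16 h compound exposure at 37 C and read after 30 min at room temperature. Cells: p53RE-bla HCT-116, 4,000 per well.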

[17] = target: Luciferin 4-monooxygenase (Photinus pyralis) (UniProt P08659); assay: Biochemical firefly luciferase enzyme assay for NPC (AID 624030);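 further: purified P. pyralis luciferase at 10 nM with luciferin and ATP substrate; nearly all actives have a fitted effect of over 70% in size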
Method in brief: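 Purified P. pyralis luciferase at 10 nM in 50 mM Tris Acetate (final), luminescence read within 5 minutes of enzyme addition to compounds. Activity normalised to PTC124 versus DMSO; concentration-response curves classed by r2, magnitude and activity.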

Sequence of Peroxisome proliferator-activated receptor gamma (Homo sapiens) (P37231 whole entry, looked up): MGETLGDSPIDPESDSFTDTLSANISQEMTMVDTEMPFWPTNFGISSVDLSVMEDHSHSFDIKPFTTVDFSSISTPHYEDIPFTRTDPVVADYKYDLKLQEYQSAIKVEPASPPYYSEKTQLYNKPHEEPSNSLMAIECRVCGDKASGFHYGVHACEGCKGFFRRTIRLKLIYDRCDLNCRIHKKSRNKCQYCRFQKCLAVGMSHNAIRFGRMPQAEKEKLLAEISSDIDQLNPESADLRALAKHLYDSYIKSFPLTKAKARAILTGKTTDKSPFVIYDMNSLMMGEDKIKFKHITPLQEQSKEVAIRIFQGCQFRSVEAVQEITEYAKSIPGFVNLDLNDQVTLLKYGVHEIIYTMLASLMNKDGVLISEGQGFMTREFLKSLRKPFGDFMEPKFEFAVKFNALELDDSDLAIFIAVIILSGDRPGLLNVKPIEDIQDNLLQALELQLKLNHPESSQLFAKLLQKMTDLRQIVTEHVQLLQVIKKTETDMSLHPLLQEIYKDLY
Sequence of Cytochrome P450 3A4 (Homo sapiens) (P08684 whole entry, looked up): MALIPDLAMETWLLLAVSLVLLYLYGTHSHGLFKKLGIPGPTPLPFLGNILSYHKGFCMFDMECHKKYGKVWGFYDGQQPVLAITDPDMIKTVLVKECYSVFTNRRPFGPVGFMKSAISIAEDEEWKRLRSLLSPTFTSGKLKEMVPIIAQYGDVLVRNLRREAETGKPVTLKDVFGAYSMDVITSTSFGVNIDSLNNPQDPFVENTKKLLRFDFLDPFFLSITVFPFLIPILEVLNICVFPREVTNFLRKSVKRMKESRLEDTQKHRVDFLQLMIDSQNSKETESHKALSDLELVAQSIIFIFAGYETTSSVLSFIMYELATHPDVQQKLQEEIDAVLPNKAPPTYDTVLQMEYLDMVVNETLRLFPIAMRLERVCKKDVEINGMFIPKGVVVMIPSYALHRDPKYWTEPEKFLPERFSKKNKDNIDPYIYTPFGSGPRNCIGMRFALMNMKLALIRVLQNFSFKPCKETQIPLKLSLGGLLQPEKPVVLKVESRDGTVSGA
Sequence of Peroxisome proliferator-activated receptor alpha (Homo sapiens) (Q07869 whole entry, looked up, the tested form may be a part): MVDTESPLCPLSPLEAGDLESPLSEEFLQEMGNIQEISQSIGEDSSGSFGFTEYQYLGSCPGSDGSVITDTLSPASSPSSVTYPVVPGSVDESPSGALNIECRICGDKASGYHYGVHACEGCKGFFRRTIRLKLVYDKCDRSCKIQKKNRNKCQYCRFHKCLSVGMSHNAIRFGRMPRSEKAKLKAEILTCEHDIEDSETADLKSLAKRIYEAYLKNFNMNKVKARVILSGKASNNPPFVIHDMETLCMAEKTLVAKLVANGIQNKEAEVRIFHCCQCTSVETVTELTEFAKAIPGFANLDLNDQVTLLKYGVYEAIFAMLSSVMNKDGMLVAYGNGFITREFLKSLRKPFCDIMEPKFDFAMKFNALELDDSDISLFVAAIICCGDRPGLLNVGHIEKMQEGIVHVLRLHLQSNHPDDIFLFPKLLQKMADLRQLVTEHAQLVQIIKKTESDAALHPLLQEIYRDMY
Sequence of Thyroid hormone receptor beta (Homo sapiens) (P10828 whole entry, looked up): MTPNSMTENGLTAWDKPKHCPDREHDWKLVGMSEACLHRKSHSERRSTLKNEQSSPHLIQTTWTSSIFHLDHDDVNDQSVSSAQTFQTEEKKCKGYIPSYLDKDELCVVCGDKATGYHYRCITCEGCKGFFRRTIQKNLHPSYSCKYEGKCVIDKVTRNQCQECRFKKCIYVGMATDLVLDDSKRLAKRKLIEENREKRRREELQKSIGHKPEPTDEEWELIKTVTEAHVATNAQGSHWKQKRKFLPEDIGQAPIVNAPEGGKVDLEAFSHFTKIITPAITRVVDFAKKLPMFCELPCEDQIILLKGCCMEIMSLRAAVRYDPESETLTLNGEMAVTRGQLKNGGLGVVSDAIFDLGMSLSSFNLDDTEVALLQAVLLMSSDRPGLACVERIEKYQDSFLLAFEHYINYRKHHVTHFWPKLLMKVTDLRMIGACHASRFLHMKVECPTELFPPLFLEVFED
Sequence of Phospholipid hydroperoxide glutathione peroxidase GPX4 (Homo sapiens) (P36969 whole entry, looked up): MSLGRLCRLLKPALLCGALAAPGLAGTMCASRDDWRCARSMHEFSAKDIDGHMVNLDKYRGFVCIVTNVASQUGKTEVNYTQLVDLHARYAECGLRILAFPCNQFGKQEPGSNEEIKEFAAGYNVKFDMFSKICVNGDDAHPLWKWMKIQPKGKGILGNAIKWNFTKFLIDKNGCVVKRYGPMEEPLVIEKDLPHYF
Sequence of Luciferin 4-monooxygenase (Photinus pyralis) (P08659 whole entry, looked up): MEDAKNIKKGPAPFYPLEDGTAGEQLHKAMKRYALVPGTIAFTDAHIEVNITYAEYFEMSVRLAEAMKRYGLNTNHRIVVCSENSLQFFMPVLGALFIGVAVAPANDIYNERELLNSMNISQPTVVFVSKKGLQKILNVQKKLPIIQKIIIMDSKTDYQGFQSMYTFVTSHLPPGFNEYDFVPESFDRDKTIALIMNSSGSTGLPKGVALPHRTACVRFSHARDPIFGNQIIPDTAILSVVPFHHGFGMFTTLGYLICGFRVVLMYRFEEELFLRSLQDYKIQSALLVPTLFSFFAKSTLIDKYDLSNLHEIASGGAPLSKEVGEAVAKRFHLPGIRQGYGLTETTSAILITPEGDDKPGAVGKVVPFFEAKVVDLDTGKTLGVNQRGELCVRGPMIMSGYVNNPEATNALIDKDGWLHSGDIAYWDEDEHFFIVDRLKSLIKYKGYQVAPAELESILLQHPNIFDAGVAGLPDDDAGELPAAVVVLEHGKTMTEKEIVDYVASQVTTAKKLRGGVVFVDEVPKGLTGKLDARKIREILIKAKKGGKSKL

SMILES: C=C[C@]1(C)C[C@@H](OC(=O)CSC2C[C@H]3CC[C@@H](C2)N3C)C2(C)[C@H](C)CCC3(CCC(=O)[C@H]32)[C@@H](C)[C@@H]1O (some centres undefined)
- Potency [1]: inactive

SMILES: CCCCCCCCCC(=O)OCCN1CCN(CCCN2c3ccccc3Sc3ccc(C(F)(F)F)cc32)CC1
- Potency [1]: inactive

SMILES: CC(=O)OC/C=C(\C)CCC=C(C)C
- Potency [2]: > 92 µM (inactive)
- Potency [3]: > 92 µM (inactive)
- Potency [4]: > 92 µM (inactive)
- Potency [5]: inactive
- activity change, negative = cytotoxicity [6]: 8.38% (inactive)
- Potency [7]: inactive
- outcome [8]: inactive
- outcome [9]: inactive
- outcome [10]: inactive
- max response [11]: -3.71% and -6.77%
- activation [12]: 0.424% (inactive) and -0.161% (inactive)
- max response [13]: -5.73% (inactive) and -0.163% (inactive)
- Potency [14]: inactive
- max response [15]: -10.3% (inactive) and 5.2% (inactive)
- Potency [16]: inactive

SMILES: Cc1cc2nc3c(=O)[nH]c(=O)nc-3n(C[C@@H](O)[C@@H](O)[C@@H](O)COP(=O)(O)O)c2cc1C
- Potency [1]: 2.55 µM (active)

SMILES: CCCCOCCO
- Potency [2]: > 92 µM (inactive)
- Potency [3]: > 92 µM (inactive)
- Potency [4]: > 92 µM (inactive)
- Potency [5]: inactive
- activity change, negative = cytotoxicity [6]: 1.27% (inactive) and 8.74% (inactive)
- Potency [7]: inactive
- outcome [8]: inactive
- outcome [9]: inactive
- outcome [10]: inactive
- max response [11]: -0.95% and -3.08% and -12.9%
- activation [12]: -1.94% (inactive) and 0.578% (inactive) and 2.45% (inactive)
- max response [13]: -6.41% (inactive) and -1.42% (inactive) and -1.76% (inactive)
- Potency [14]: inactive
- max response [15]: 4.48% (inactive) and -11.2% (inactive) and -7.95% (inactive)
- Potency [16]: inactive

SMILES: CC(O)C(CO)NC(=O)C1CSSCC(NC(=O)C(N)Cc2ccccc2)C(=O)NC(Cc2ccccc2)C(=O)NC(Cc2c[nH]c3ccccc23)C(=O)NC(CCCCN)C(=O)NC(C(C)O)C(=O)N1 (centres undefined)
- Potency [1]: 12.6 µM (active)

SMILES: NC(=O)C1CCCN1C(=O)C(Cc1cnc[nH]1)NC(=O)C1CCC(=O)N1 (centres undefined)
- Potency [1]: inactive

SMILES: CO[C@H]1O[C@@H]2O[C@@]3(C)CC[C@H]4[C@H](C)CC[C@@H]([C@@H]1C)[C@@]24OO3
- Potency [1]: inactive

SMILES: Cc1nccn1CCC(C(N)=O)(c1ccccc1)c1ccccc1
- Potency [1]: inactive

SMILES: CN1CC[C@H](CN2c3ccccc3Sc3ccccc32)C1
- activity change, negative = inhibition [5]: 0.762% [at 11.4 µM] (inactive)
- Potency [17]: inactive
- Potency [1]: inactive

SMILES: CN1N=C2CCN(C(=O)[C@H](COCc3ccccc3)NC(=O)C(C)(C)N)C[C@]2(Cc2ccccc2)C1=O
- Potency [1]: inactive

SMILES: COc1cc(/C=C\C(=O)N2CCN(CC(=O)N3CCCC3)CC2)cc(OC)c1OC
- Potency [1]: inactive

SMILES: C[N+](C)(C)C1CCC(CC2CCC([N+](C)(C)C)CC2)CC1 (centres undefined)
- Potency [1]: inactive

SMILES: CC(C)(C)NC(=O)[C@@H]1C[C@@H]2CCCC[C@H]2CN1C[C@@H](O)[C@H](Cc1ccccc1)NC(=O)[C@H](CC(N)=O)NC(=O)c1ccc2ccccc2n1
- Potency [1]: inactive

SMILES: C[C@@H](O)[C@H]1C(=O)N2C(C(=O)O)=C(S[C@@H]3CN[C@H](C(=O)Nc4cccc(C(=O)O)c4)C3)[C@H](C)[C@H]12
- Potency [1]: inactive

SMILES: O=C1c2ccccc2C(=O)C1c1ccc2ccccc2n1
- Potency [2]: 33.1 µM (active)
- Potency [3]: 30.1 µM (active)
- Potency [4]: 34 µM (active)
- activity change, negative = cytotoxicity [6]: -33.6% (inactive)
- Potency [7]: 2.51 µM (active)
- outcome [8]: inactive
- outcome [9]: inactive
- outcome [10]: inactive
- max response [11]: -3.83%
- Potency [12]: 39.8 µM (active) and 7.08 µM (active)
- max response [13]: 1.24% (inactive) and 1.1% (inactive)
- Potency [14]: 1.54 µM (active) and 1.33 µM (active)
- Potency [15]: 39.8 µM (active)
- Potency [16]: inactive
